Experimental data taken from PubChem BioAssay AID1929 (Vanderbilt High Throughput Screening Facility, 2009).
Calls of active or inactive are those of the source. How the calls were made is not given here.

Target: Muscarinic acetylcholine receptor M3 (Homo sapiens) (UniProt P20309)
Test: ACh potency shift at human M3 – cell-based, analogs, calcium, selectivity assay for M4 PAM project, SAR follow-up (AID 1929)
Details: hM3 cells, ACh CRC fold-shift, calcium mobilization; with ACh 0.1 µM; with compound at fixed dose

Sequence of Muscarinic acetylcholine receptor M3 (Homo sapiens) (P20309 whole entry, looked up): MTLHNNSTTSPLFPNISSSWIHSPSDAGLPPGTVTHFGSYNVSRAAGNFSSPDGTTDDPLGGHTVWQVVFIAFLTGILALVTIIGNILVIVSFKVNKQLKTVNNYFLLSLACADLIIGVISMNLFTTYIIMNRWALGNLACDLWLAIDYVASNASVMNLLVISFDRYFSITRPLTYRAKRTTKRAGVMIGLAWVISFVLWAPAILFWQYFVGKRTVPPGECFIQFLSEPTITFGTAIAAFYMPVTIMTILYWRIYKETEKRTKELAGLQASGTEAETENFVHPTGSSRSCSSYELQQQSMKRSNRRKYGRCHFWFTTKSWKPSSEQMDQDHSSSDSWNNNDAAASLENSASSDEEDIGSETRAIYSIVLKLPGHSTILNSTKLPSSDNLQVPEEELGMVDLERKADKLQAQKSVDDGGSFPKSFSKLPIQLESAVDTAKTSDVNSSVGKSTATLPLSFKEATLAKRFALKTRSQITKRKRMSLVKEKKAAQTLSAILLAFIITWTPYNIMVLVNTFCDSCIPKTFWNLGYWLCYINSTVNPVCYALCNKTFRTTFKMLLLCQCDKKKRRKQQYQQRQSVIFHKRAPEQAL

ACh response, % max, inactive:
Cc1cc(OCc2ccncc2)nc2sc(C(=O)NCc3cccc(F)c3F)c(N)c12 94.7, COc1ccc(CNC(=O)c2sc3nc(OCc4ccncc4)cc(C)c3c2N)cc1 90.1, Cc1cc(OCCN2CCOCC2)nc2sc(C(=O)NC(C)(C)C)c(N)c12 96.8, Cc1cc(OCc2ccncc2)nc2sc(C(=O)NCc3cc(F)ccc3F)c(N)c12 96.3
